The results in this text go back to PubChem BioAssay AID489018 (Southern Research Specialized Biocontainment Screening …, 2010).

The whole screen tested about 2,300 compounds, of which about 350 (15%) were called active. Not all results are given here. Measured potencies and affinities stand elsewhere. A number with no mark means an inactive call. The rule behind the calls is not given here.

The nature of the assay: HepG2 cell cytotoxicity, dose response, cytotoxicity control for non-replicating M. tuberculosis project (AID 489018).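 Note: HepG2 human liver cells; 100% = vehicle-treated cells and 0% = background signal.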 Particulars: series mostly up to 20 µM; viability: at the top concentration.
Broadly, the viability is a read-out of living cells in per cent, often relative to untreated cells. Consider `CCCCCCCC(=O)N/N=C(/C)c1c(O)cc(C)oc1=O`, for which the “viability” value is 107% [at 5 µM].
Regarding `CCCCCCCC(=O)NNC(=O)c1ccc(F)cc1`, the “viability” value is 97.3% [at 5 µM].
With `O=C(OCc1c(Cl)cccc1Cl)c1ccccn1`, the “viability” value was 103%.
On to `COC(=O)COc1cccc(NC(=O)COc2ccccc2)c1`, for which the “viability” value is 98.3% [at 5 µM].
With `O=C(N/N=C/C(Br)=C/c1ccccc1)c1cnccn1`, the “viability” value was 95.7%.
The same measure for `O=C(N/N=C/C(Br)=C/c1ccccc1)c1ccncc1`: 99.2%; for `COc1ccc(NC(=O)CCCN2C(=O)/C(=C\c3ccco3)SC2=S)cc1`: 97.5%; for `O=c1[nH]c(=O)n(Cc2ccccc2Cl)c(O)c1/C=C1/C=CC=N1`: 96.3%.
Turning to `c1ccc(Nc2nc(Nc3ccccc3)nc(N3CCNCC3)n2)cc1`, the “viability” value is 72.8%.
As for `COc1ccc(CCOC(=O)c2ccc(N)c([N+](=O)[O-])c2)cc1`, the “viability” value was 92.9%.
`Cc1ccccc1NC(=O)c1nc[nH]c1C(=O)NCc1ccccc1`: the “viability” value was 89.2%.
The same measure for `O=C(COC(=O)CCc1c[nH]c2ccccc12)Nc1cc([N+](=O)[O-])ccc1Cl`: 97.9%.
Regarding `C[C@H](NC(=O)c1[nH]cnc1C(=O)Nc1ccccc1)C(=O)OC(C)(C)C`, the “viability” value was 108% [at 5 µM].
Consider `O=c1c2c(nc3c(-c4ccccc4)c[nH]n13)CCCC2`, for which the “viability” value was 79.2%.
As to `Cc1ccc(-c2noc(CCCC(=O)Nc3cccnc3)n2)cc1`, the “viability” value was 102% [at 5 µM].
Next, `CCCCNC(=O)COC(=O)c1cc(F)c(F)cc1Cl`: 97.4%.
On to `O=C(/C=C/Nc1ccccc1O)c1ccco1`, for which the “viability” value is 93.7%.
Consider `O=C(CCNc1ccc(F)cc1)c1ccco1`, for which the “viability” value is 104% [at 5 µM].
In the case of `COc1ccc(C(=O)COC(=O)c2ccccc2O)c(OC)c1`, the “viability” value was 97.4%.
The same measure for `CCCS(=O)(=O)c1nnnn1-c1cccc(OC)c1`: 99.5% [at 5 µM].
Regarding `CCOC(=O)Cn1cc(C#N)c2cccc(CC)c21`, the “viability” value was 95.7%.
Turning to `CCn1c(NC(=O)c2ccccc2)nc2ccccc21`, the “viability” value is 81.6%.
For `CCOC(=O)COc1ccc2c(c1)c(C(C)=O)c(C)n2Cc1ccccc1`, the “viability” value is 102%.
The same measure for `CCOC(=O)C(C)Oc1ccc(OCc2ccccc2)cc1` (stereo unspecified): 90.2%; for `CC(C)(C)NC(=O)c1ccc(NC(=O)c2ccccc2-c2ccccc2C(=O)O)cc1`: 106%; for `CSc1ccc(N=Nc2c(C)[nH]n(C)c2=O)cc1`: 82.9%.
With `Nc1nc2ccccc2n1CCOc1ccccc1Cl`, the “viability” value was 77.5%.
Regarding `C/C(=N\NC(=O)c1ccccc1)c1nc2ccccc2n1C`, the “viability” value was 99.8% [at 5 µM].
On to `C/C(=N\NC(=O)c1ccc([N+](=O)[O-])c(C)c1)c1ccccc1Cl`, for which the “viability” value is 93.5%.
Turning to `Cc1ccc(N2NC(=O)/C(=C/C=C/c3ccco3)C2=O)cc1C`, the “viability” value is 93%.
As for `c1ccc(CSc2ccc(-c3ccccn3)nn2)cc1`, the “viability” value is 78.7%.
Consider `COC(=O)/C(=C1/Oc2cc(C)oc(=O)c2S1)C(F)(F)F`, for which the “viability” value is 110% [at 5 µM].
As for `O=C(Nc1cccc(Cl)c1N1CCCC1)c1ccc([N+](=O)[O-])o1`, the “viability” value was 84.4%.
With `O=C(Nc1nc2c(Cl)cccc2s1)c1ccc([N+](=O)[O-])o1`, the “viability” value was 90.5%.
Consider `Cc1ccc(C)c(-c2nnc(NC(=O)c3ccc([N+](=O)[O-])o3)o2)c1`, for which the “viability” value was 91% [at 5 µM].
The same measure for `O=C(Nc1ccccc1N1CCN(C(=O)c2ccc(Cl)cc2)CC1)c1ccc([N+](=O)[O-])o1`: 77%; for `O=C(Nc1ccc(S(=O)(=O)N2CCOCC2)cc1)c1ccc([N+](=O)[O-])o1`: 113% [at 5 µM].
Consider `O=C(Nc1cccc(S(=O)(=O)N2CCCCC2)c1)c1ccc([N+](=O)[O-])o1`, for which the “viability” value is 71.3% [at 5 µM].
Turning to `O=C(Nc1ccc(Cc2ccncc2)cc1)c1ccc([N+](=O)[O-])o1`, the “viability” value is 92.2% [at 5 µM].
For the molecule `Cc1ccc(-n2nnnc2CNC(=O)c2ccc([N+](=O)[O-])o2)cc1C`, the “viability” value was 78.6%.
Regarding `CCNC(=O)COC(=O)c1ccc(-c2nc3ccccc3s2)s1`, the “viability” value was 95.6%.
Regarding `O=C(CCN1CCN(C/C=C/c2ccccc2)CC1)Nc1ccc(Cl)cc1`, the “viability” value was 74.9%.
Consider `O=C(COc1ccc(F)cc1)N/N=C/c1cccc2cccnc12`, for which the “viability” value is 111%.
The same measure for `CCCn1nnnc1NC(=O)c1ccc2ccccc2c1`: 93.8%; for `COCCn1c(C)cc(C(=O)COC(=O)c2ccc([N+](=O)[O-])o2)c1C`: 103%; for `CC(=O)Oc1c(-c2ccc(Br)o2)oc2ccccc2c1=O`: 96.1%.
`C=CCn1c(O)c(C2=c3ccccc3=NC2=O)c2ccccc21`: the “viability” value was 109% [at 5 µM].
For the molecule `O=C1c2cc([N+](=O)[O-])cc3cc([N+](=O)[O-])cc(c23)C(=O)N1c1ccccn1`, the “viability” value was 95.9% [at 5 µM].
On to `CCCCNC(=O)COC(=O)c1cc(Br)ccc1Cl`, for which the “viability” value is 101%.
Take `O=C(Nc1nccs1)c1ccc(-c2ccc(Cl)cc2)o1`: the “viability” value is 91.2%.
The same measure for `O=C(Nc1ncccn1)c1ccc([N+](=O)[O-])o1`: 91%.
As to `O=C(Nc1cccnc1)c1ccc(-c2ccc(Cl)cc2)o1`, the “viability” value is 101%.
Next, `Cc1ccc(CNC(=O)c2ccc([N+](=O)[O-])o2)cc1`: 86.4%; `O=C(Nc1ccccn1)c1ccc([N+](=O)[O-])o1`: 110%; `O=C(Nc1nc(-c2ccccn2)cs1)c1ccc([N+](=O)[O-])o1`: 110% [at 5 µM].
Consider `CCOC(=O)c1cc(-c2csc(COc3ccc(Cl)cc3)n2)on1`, for which the “viability” value was 96.1%.
For the molecule `Cc1cccc(NC(=O)COC(=O)CCc2c[nH]c3ccccc23)c1C`, the “viability” value is 109%.
On to `CC(OC(=O)c1ccc2c(=O)n3c(nc2c1)CCCCC3)C(=O)Nc1ccc(Cl)cn1` (stereo unspecified), for which the “viability” value was 97.6%.
As to `C=CCn1c(NC(=O)c2ccccc2)nc2ccccc21`, the “viability” value was 102% [at 5 µM].
On to `C/C(=N/NC(=O)c1ccncc1)C1=C(O)CC(C)(C)CC1=O`, for which the “viability” value was 106% [at 5 µM].
`C=Cc1cccc(NC(=O)COc2ccccc2)c1`: the “viability” value was 95.6%.
Regarding `Cc1ccc(NCCC(=O)c2cccs2)cc1Cl`, the “viability” value is 108%.
With `CCOC(=O)COc1ccc2c(c1)c(C(=O)OCC)c(C)n2CC`, the “viability” value is 102%.
For `NC(N)=Nc1nc(-c2ccccc2)c2ccccc2n1`, the “viability” value is 102% [at 5 µM].
On to `Cc1cc(C)c2nc(/N=C(\N)NC(=O)Nc3ccccc3)nc(C)c2c1`, for which the “viability” value is 95.2%.
In the case of `CCC(CC)c1nnc(NC(=O)c2ccc3ccccc3n2)s1`, the “viability” value was 80.1%.
On to `Cc1ccc(NC(=O)CO/N=C/c2ccccc2C)c(C)c1`, for which the “viability” value is 92.9%.
As for `CC(=O)CCC1CC(c2ccc(Cl)cc2)=NO1` (stereo unspecified), the “viability” value was 100%.
Regarding `CCCCCCNC(=O)c1ccc(Br)o1`, the “viability” value is 102%.
Turning to `COc1cccc2cc(C(=O)NCc3ccc(F)cc3)c(=N)oc12`, the “viability” value is 119%.
For `O=[N+]([O-])c1cncc([N+](=O)[O-])c1Nc1ccccc1Cl`, the “viability” value is 97.8% [at 5 µM].
On to `Cc1cc(Br)ccc1OCC(=O)NNC(=O)c1cnccn1`, for which the “viability” value is 111% [at 5 µM].
For the molecule `Cc1ccc(C(=O)C=CNNC(=O)c2ccccc2)cc1`, the “viability” value is 98.9%.
In the case of `Cc1nc(C(=O)Nc2ccccc2)sc1C(=O)Nc1ccccc1`, the “viability” value is 91%.
For `CNC(=O)c1[nH]cnc1C(=O)Nc1ccc(Cl)cc1`, the “viability” value was 98.1%.
With `O=C(CN1CCOCC1)N/N=C/c1ccc(-c2ccc(Br)cc2)o1`, the “viability” value is 96.8%.
On to `CCOCC(=O)Nc1ccc(C)c(Cl)c1`, for which the “viability” value was 99.3%.
In the case of `O=C(Nc1ccccc1)c1ccc(Br)o1`, the “viability” value is 110% [at 5 µM].
Consider `CCC(C)(C)NC(=O)c1ccc(Br)o1`, for which the “viability” value is 110%.
On to `O=C(O)CCCCCN1C(=O)/C(=C\c2ccncc2)SC1=S`, for which the “viability” value is 90.8%.
Next, `CCn1c(-c2ccco2)nc2ccccc21`: 101%; `COc1cccc(COC(=O)c2sc3nc4n(c(=O)c3c2C)CCC4)c1OC`: 106%; `Cc1cccc(NC(=O)c2ccc([N+](=O)[O-])s2)n1`: 79.6%.
The same measure for `COc1ccc(NC(=O)c2cnc(SC)nc2)cc1`: 87.5%; for `Cc1ccccc1-n1sc2cc(F)ccc2c1=O`: 90.2%; for `O=C(Nc1ccn(Cc2ccccc2)n1)c1ccc(F)cc1`: 107% [at 5 µM].
As for `CN(CCCCOc1ccc(F)cc1)Cc1ccccc1`, the “viability” value was 102%.
Regarding `O=C(CCN1C(=O)S/C(=C\c2ccc(F)cc2)C1=O)Nc1ccc(C(=O)O)c(O)c1`, the “viability” value was 102%.
The same measure for `FC(F)(Cl)c1nnc2ccc(Cl)nn12`: 78%; for `Cn1c(SCc2c(F)cccc2Cl)nc2c(c1=O)SCC2`: 92.9%; for `O=C(Oc1ccccc1)c1cc2ccccc2o1`: 110% [at 5 µM].
Turning to `COC(=O)c1ccc2c(c1O)C(=O)c1ccccc1C2=O`, the “viability” value was 102% [at 5 µM].
Consider `COc1ccc(-c2[nH]ncc2CN2CCCCCCC2)c(OC)c1`, for which the “viability” value is 97.7%.
In the case of `Cc1noc2ncnc(Sc3ccccc3Cl)c12`, the “viability” value is 111%.
Take `Cc1ccc(/C=N/NC(=O)c2ccncc2)s1`: the “viability” value was 107%.
Consider `O=C(N/N=C/c1ccc(Br)s1)c1ccncc1`, for which the “viability” value was 90%.
Consider `O=C(Nc1nccs1)c1ccc2ccccc2c1`, for which the “viability” value was 91.4%.
The same measure for `CC(C)(C)c1ccc(-c2nc(C#N)c(NCCCn3ccnc3)o2)cc1`: 101%; for `O=[N+]([O-])c1ccc(Nc2ccccc2O)c2nonc12`: 98.6%.
Consider `O=[N+]([O-])c1ccc(Nc2ccccc2)c2nonc12`, for which the “viability” value was 109%.
Next, `C#CCSc1nnc(-c2ccc(C)cc2)o1`: 93.6%; `c1ccc(CNCCC(Cc2ccccc2)c2ccco2)cc1` (stereo unspecified): 76.4%.
Next, `O=C(Nc1ccc(Cl)cc1Cl)c1cccc(N2C(=O)C=CC2=O)c1`: 99.2%; `c1ccc2[nH]c(NC3=NCCC3)nc2c1`: 103%.
In the case of `Cc1cccc(OCCCCc2c(C)n[nH]c2C)c1`, the “viability” value is 89.6%.
Next, `O=C(NC(=S)N1CCN(Cc2ccc3c(c2)OCO3)CC1)c1ccc(Cl)cc1`: 83.1%; `C/C(=N\Nc1cccc2cccnc12)c1ccccn1`: 82.3%.
Regarding `COc1cc(/C=N/NC(=O)c2ccccn2)ccc1OC(=O)c1cccs1`, the “viability” value was 92.5%.
In the case of `O=C(COc1ccc(Cl)cc1)NNC(=O)c1ccccn1`, the “viability” value is 105%.
Turning to `C/C(=N\NC(=O)CCCNc1ccc(C)cc1)c1ccccn1`, the “viability” value was 76.5% [at 5 µM].
Regarding `COc1ccc(C(=O)Nc2ccccc2C(=O)N/N=C/c2ccco2)cc1`, the “viability” value was 83%.
Regarding `COc1ccccc1/C=C/C=N/NC(=O)c1ccncc1`, the “viability” value is 96.1%.
As to `O=C(N/N=C/c1ccccn1)c1ccccc1`, the “viability” value was 87.5%.
Next, `C/C(=N\Nc1ccc(Cl)cc1)c1ccccn1`: 90.1%; `COc1ccc(N2C(=O)C(F)(F)C2c2cccc(F)c2)cc1` (stereo unspecified): 93.6%.
For the molecule `Cc1ccc(-c2nnc(NC(=O)c3ccco3)o2)c(C)c1`, the “viability” value was 94.2%.
The same measure for `Cc1ccc(S(=O)(=O)/N=C(\CCl)N2CCOCC2)cc1`: 100%; for `O=C(N/N=C/c1cccc2cccnc12)[C@H]1C[C@@H]1c1ccccc1`: 92.1%; for `CC(C)c1ccc(/C=N/NC(=O)c2ccccn2)cc1`: 96.6%.
For the molecule `O=C(CCc1c[nH]c2ccccc12)Nc1ncccc1O`, the “viability” value was 99.2%.
For `O=C(Nc1ccc(Br)cc1)c1cc([N+](=O)[O-])cc([N+](=O)[O-])c1`, the “viability” value was 96.6%.
